Measurements reported in ChEMBL document CHEMBL3988442, “University of Dundee, Small-Polar-MMV Screening Library” (2021).
For some of these results: Entries with a potency or affinity are not part of this list.

Legend:
Set-up in all cases: scale not given: direction of the effect not stated beside the values
[1] = target: Protein translocase subunit SecA (Escherichia coli (strain K12)) (UniProt P10408); assay: Assay to Identify E. coli SecA ATPase Inhibitors; type: functional; settings: 30 µM
[2] = target: T1, Ubiquitin-activating enzyme e1, putative (Leishmania donovani (strain BPK282A1)) (UniProt E9BSI1); assay: Leishmania donovani Ubiquitin Activating Enzyme (LdE1); type: functional; settings: 30 µM
T1 sequence (whole entry): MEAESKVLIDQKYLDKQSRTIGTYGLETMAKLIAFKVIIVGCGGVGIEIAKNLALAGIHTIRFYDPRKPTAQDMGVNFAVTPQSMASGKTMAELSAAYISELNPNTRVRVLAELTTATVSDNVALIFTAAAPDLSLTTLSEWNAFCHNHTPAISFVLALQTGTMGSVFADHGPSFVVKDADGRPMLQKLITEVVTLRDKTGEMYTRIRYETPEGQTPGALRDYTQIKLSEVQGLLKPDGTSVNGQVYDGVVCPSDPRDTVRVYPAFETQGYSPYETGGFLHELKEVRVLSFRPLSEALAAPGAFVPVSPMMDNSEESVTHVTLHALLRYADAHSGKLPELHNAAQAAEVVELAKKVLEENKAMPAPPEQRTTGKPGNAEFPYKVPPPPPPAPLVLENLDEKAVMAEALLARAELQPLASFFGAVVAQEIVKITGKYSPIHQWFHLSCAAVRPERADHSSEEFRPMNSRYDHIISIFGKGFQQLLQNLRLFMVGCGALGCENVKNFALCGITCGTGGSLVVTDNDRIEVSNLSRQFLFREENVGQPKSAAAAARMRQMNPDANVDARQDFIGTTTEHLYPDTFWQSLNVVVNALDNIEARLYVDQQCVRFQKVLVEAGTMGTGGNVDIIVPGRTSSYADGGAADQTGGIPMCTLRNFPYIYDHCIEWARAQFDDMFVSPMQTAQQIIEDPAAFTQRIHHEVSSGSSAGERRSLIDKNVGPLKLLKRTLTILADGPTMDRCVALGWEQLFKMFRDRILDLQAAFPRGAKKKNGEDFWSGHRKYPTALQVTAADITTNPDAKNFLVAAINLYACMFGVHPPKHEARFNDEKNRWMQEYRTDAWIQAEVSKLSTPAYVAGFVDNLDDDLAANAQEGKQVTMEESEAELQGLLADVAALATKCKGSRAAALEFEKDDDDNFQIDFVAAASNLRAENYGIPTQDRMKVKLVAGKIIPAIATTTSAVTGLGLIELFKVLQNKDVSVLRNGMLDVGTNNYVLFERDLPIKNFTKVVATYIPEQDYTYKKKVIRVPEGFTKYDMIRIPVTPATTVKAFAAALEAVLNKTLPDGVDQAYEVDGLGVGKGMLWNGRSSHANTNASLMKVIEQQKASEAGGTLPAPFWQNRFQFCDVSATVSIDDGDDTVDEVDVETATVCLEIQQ

[3] = target: AMP-activated protein kinase, AMPK (Homo sapiens) (UniProt P54646+O43741+P54619+Q9UGJ0+Q9Y478+Q13131+Q9UGI9); assay: AMP-dependent Kinase enzyme assay. An in vitro enzyme assay that detects ADP turnover that is directly proportional to AMPK activity. This uses naive AMPK that is activated during the assay with MK-8722; type: functional; settings: 30 µM
[4] = target: Sialic acid-binding Ig-like lectin 9 (Homo sapiens) (UniProt Q9Y336); assay: Hs-Siglec9 ALPHAscreen SOP 20170721; settings: 10 µM
Sequence of Sialic acid-binding Ig-like lectin 9 (Homo sapiens) (Q9Y336 whole entry): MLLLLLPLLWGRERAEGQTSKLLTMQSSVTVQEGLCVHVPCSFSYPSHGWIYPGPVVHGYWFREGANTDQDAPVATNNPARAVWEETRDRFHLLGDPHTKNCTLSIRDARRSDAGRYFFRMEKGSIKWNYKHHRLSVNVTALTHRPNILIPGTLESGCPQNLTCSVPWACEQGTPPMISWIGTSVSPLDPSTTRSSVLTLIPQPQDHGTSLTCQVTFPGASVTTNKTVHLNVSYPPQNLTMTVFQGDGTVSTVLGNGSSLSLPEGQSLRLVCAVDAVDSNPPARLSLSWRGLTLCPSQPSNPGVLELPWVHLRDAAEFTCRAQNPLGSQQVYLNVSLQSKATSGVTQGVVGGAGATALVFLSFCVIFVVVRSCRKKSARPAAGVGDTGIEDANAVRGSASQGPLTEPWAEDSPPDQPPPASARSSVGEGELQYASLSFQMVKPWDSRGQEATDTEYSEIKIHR

[5] = tested on: Trypanosoma cruzi; assay: Trypanosoma cruzi phosphomannomutase and mannose-1-phosphate guanylyltransferase assay; type: functional; settings: 10 µM
[6] = target: T2, Arginase-2, mitochondrial (Homo sapiens) (UniProt P78540); assay: in vitro enzyme assay to detect the production of urea directly proportional to the activity of Arginase II; type: functional; settings: 33.3 µM; note: in the data most compounds retested in dose-response had high values
T2 sequence (whole entry): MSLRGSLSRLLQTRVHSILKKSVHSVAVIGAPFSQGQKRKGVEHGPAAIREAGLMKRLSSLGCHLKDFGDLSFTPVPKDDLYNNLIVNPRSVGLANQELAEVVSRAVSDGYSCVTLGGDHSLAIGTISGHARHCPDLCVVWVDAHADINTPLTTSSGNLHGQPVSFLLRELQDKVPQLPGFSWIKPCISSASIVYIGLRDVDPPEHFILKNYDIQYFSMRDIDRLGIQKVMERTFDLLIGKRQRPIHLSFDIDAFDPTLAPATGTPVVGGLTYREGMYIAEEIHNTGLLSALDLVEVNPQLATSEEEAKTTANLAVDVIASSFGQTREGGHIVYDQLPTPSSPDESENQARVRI

[7] = target: T3, Proteasome subunit beta (Trypanosoma cruzi) (UniProt O96673); assay: Trypanosoma cruzi proteasome chymotrypsin-like activity (TcProtChymo) assay.; note: in the data most compounds retested in dose-response had high values; type: functional; settings: 9.37 µM
T3 sequence (whole entry): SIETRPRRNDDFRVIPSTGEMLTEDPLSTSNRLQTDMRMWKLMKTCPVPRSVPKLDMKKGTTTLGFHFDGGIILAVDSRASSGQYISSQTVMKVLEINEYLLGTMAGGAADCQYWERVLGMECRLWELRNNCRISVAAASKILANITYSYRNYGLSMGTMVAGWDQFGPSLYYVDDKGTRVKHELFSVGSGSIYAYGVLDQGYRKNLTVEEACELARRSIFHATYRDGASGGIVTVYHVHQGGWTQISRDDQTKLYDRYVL

[8] = species on record: Homo sapiens; assay: To identify inhibition of the IFN signalling (Jak-Stat) pathway via expression of an eGFP reporter gene under the control of an IFN-stimulated response element (ISRE) containing MxA promoter.; type: functional; settings: 30 µM
[9] = target: T4, Tyrosyl-tRNA synthetase, putative (Trypanosoma cruzi (strain CL Brener)) (UniProt Q4DSP6); assay: Trypanosoma cruzi tyrosyl tRNA synthetase (TcYRS) _High Tyrosine SOP; type: functional; settings: 30 µM; note: in the data most compounds retested in dose-response had high values
T4 sequence (whole entry): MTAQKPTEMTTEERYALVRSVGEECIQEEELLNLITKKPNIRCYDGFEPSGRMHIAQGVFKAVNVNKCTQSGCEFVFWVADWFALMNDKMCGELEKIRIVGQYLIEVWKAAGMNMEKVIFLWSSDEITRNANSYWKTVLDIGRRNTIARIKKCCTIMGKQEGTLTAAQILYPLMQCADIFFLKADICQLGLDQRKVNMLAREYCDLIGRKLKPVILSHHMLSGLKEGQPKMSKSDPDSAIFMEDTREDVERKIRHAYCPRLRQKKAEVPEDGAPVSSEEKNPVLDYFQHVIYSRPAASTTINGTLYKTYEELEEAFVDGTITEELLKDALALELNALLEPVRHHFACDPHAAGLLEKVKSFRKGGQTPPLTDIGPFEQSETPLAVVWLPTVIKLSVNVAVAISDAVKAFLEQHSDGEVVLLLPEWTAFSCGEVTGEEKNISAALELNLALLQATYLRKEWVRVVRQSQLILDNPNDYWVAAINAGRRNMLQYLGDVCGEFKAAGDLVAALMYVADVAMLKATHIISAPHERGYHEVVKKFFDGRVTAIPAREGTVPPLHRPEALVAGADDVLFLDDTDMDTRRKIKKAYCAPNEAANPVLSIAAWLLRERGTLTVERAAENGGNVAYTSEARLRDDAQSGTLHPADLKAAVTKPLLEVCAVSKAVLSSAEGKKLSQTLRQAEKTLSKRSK

[10] = target: T4, Tyrosyl-tRNA synthetase, putative (Trypanosoma cruzi (strain CL Brener)); assay: Trypanosoma cruzi tyrosyl tRNA synthetase (TcYRS) SOP; type: functional; settings: 30 µM
[11] = target: Chromo domain-containing protein 1 (Saccharomyces cerevisiae (strain ATCC 204508 / S288c) (Baker's yeast)) (UniProt P32657); assay: ScCHD-1 Enzyme Inhibition Assay; type: functional; settings: 30 µM; note: in the data most compounds retested in dose-response had high values
Sequence of Chromo domain-containing protein 1 (Saccharomyces cerevisiae (strain ATCC 204508 / S288c) (Baker's yeast)) (P32657 whole entry, the tested form may be a part): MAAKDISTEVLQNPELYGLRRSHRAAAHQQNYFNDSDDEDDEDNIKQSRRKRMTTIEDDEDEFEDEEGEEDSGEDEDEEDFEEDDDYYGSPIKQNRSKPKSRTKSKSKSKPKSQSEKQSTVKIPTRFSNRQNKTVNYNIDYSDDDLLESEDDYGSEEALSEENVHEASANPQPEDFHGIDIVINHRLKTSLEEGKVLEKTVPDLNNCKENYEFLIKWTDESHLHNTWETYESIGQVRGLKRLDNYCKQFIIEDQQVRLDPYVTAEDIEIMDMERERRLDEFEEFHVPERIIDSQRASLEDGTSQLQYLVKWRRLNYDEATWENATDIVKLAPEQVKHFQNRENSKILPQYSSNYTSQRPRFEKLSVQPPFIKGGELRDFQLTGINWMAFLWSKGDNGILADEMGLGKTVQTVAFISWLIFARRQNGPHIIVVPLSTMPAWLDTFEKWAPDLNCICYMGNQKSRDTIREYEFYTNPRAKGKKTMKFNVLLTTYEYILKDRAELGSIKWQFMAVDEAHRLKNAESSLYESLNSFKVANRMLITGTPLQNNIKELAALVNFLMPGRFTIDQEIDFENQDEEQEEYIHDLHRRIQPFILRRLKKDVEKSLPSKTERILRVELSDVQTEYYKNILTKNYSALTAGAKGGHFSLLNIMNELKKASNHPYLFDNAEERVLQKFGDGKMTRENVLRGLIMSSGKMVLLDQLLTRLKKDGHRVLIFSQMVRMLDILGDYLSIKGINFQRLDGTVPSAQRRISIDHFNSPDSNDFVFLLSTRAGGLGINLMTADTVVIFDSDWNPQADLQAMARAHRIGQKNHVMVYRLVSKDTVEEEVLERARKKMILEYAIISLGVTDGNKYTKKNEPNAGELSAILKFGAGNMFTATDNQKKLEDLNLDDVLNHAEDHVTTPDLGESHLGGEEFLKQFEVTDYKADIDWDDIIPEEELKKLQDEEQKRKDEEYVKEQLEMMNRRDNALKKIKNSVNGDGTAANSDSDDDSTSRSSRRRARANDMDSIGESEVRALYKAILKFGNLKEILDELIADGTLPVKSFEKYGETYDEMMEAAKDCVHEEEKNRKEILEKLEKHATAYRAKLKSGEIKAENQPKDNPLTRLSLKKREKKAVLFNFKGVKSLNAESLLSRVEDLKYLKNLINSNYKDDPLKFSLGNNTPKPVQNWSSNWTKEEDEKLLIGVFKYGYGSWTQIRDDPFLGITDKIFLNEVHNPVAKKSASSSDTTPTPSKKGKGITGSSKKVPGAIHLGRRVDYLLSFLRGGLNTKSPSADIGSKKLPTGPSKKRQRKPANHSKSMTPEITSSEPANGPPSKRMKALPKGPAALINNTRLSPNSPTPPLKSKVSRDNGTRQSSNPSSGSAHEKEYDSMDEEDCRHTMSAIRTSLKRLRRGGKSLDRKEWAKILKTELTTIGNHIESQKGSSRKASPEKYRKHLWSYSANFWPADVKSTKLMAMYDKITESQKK

Sequence of Protein translocase subunit SecA (Escherichia coli (strain K12)) (P10408 whole entry): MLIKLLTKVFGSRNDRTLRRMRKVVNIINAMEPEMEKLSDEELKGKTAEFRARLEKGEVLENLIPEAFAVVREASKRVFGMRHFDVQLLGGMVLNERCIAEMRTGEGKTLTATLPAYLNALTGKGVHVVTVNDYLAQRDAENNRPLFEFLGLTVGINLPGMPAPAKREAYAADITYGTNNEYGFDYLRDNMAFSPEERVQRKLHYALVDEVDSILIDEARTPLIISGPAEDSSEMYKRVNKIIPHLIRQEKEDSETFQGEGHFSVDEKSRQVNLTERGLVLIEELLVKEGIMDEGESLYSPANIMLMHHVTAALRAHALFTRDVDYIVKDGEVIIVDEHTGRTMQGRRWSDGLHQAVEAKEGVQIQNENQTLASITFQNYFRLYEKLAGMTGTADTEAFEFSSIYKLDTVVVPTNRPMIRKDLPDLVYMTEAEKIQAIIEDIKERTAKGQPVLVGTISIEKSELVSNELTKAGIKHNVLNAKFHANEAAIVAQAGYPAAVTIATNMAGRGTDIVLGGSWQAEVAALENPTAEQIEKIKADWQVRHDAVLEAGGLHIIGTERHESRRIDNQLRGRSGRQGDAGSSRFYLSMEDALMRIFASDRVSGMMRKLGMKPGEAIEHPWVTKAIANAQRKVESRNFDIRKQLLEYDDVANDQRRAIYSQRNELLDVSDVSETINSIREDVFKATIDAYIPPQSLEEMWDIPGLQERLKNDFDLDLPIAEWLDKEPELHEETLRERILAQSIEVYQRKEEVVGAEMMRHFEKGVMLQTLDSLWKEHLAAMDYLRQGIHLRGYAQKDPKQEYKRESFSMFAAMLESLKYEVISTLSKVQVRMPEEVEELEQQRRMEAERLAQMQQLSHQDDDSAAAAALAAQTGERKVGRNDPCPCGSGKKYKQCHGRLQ

| SMILES | Percent Effect [1] | Percent Effect [2] | Percent Effect [3] | Percent Effect [4] | Percent Effect [5] | Percent Effect [6] | Percent Effect [7] | Percent Effect [8] | Percent Effect [9] | Percent Effect [10] | Percent Effect [11] |
| --- | --- | --- | --- | --- | --- | --- | --- | --- | --- | --- | --- |
| O=C(c1cnoc1)N1CCC[C@]2(C[C@@H](OCc3ccccn3)CO2)C1 | -1.86% | 21.9% | -6.83% | 23.6% | 5.56% | -1.6% | 12.8% | 1.81% | 6.25% | 8.64% | -6.46% |
| CC(=O)NCC1CCN(C(=O)c2csc(-c3ccc(C)cc3C)n2)CC1 | -3.29% | 13.5% | 1.21% | 1.58% | 1.58% | 0.554% | 4.49% | 35.7% | 7.92% | 23.2% | 0.867% |
| CC(C)Oc1ncc(C(=O)N2CCC(NC(=O)C3CC3)CC2)cc1Cl | -5.61% | -2.74% | -0.0193% | -3.72% | -5.56% | -0.798% | 12.8% | 5.13% | 0% | 6.17% | -0.607% |
| COc1c(CNC2CCN(C(C)(C)C)CC2)c(C(C)C)nn1C | -3.54% | 10.5% | -6.9% | -3.36% | 6.07% | -2.52% | 4.65% | -8.8% | 12.3% | 16.1% | -1.24% |
| Cn1ccnc1CN1CCN(CC(=O)NCC(F)(F)F)CC1 | -2.81% | 5.41% | -5.23% | 3.2% | -0.66% | -4.01% | 0% | 11.1% | 0.493% | 6.17% | -3% |
| O=C(c1ccccn1)N1CCc2c(nc(N3CCCC3)[nH]c2=O)C1 | -7.12% | 12.2% | 0.895% | 26.1% | 0.198% | -3.48% | 7.64% | 10.1% | 3.23% | 11.7% | -17.3% |
| CC(=O)c1c(F)cccc1N1CCC(CS(N)(=O)=O)CC1 | -2% | -2.74% | 4.36% | -0.254% | 0.595% | -2% | 10.4% | 3.02% | 4.17% | 3.7% | -2.94% |
| Cc1cnn(CCC(=O)N2CCCN(c3ncccc3C#N)CC2)c1 | -7.15% | 19% | -1.68% | 6.67% | -1.74% | -0.215% | 9.61% | -1.81% | 4.17% | 20.2% | -30.4% |
| CO[C@H]1CN(Cc2cccc(C#N)c2)[C@@H]2COC[C@H]12 | -3.41% | 8% | -0.964% | 2.51% | 0.965% | -48.9% | 7.52% | -21.7% | 5.21% | 22.5% | -5.96% |
| CN(CCCNC(=O)N1CCCC1c1ccsc1)c1ccccn1 (configuration not stated) | -0.565% | 28.6% | -13.6% | -0.894% | 1.5% | 3.92% | 12.5% | 25.5% | 9.71% | 19.5% | -10.5% |
| N#Cc1cccc(S(=O)(=O)NC2CCN(Cc3ccccc3)C2=O)c1 (configuration not stated) | -2.71% | 12.7% | 0.264% | 4.28% | -4.44% | -6.84% | 2.21% | 1.05% | 3.45% | 11.4% | -7.32% |
| COc1ccc(NC(=O)NC(C)(C)c2noc(C)n2)cc1 | -5.98% | 2.74% | 9.96% | -2.01% | 0.979% | 5% | 13.5% | 7.14% | 4.3% | 12.5% | -1.95% |
| CC(=O)N1CCCC(c2cnc(-c3c(C)nn(C)c3C)cn2)C1 (configuration not stated) | -2.17% | 0% | 6.16% | -0.374% | -2.17% | -1.17% | -4.67% | 8.02% | 2.13% | 6.41% | -1.64% |
| CCCOc1ccc(CNC2CCCc3c2cnn3CC)cc1OC (configuration not stated) | -6.15% | 15.2% | -7.05% | 11% | 6.33% | -3.04% | 5.98% | 2.78% | 9.36% | 21.5% | -12.2% |
| CCc1cc(NCCNc2cccnc2)n2nccc2n1 | -3.38% | 2.7% | 3.96% | 4.15% | -3.09% | 1.91% | 10% | 13.2% | 4.76% | 7.32% | -3.82% |
| Cc1nccn1CC1CCCN1S(=O)(=O)Cc1ccccc1 (configuration not stated) | -4.51% | 5.06% | 2.14% | 4.66% | 3.49% | 1.9% | -0.573% | -9.27% | 2.46% | 3.8% | -0.456% |
| CCc1ccc(-n2c(=O)[nH]c3nc(N4CCSCC4)ncc3c2=O)cc1 | -2.14% | 21.1% | 0.234% | -5.88% | 1.85% | 5.92% | 15.8% | -2.32% | 0% | 5.2% | 45.8% |
